Growth data for 14 compounds are collected here from PubChem BioAssay (NCI).

Test systems include HCT-15 colon; HT29 colon; SNB-19 CNS; U251 CNS; PC-3 prostate; SK-MEL-5 melanoma; UACC-62 melanoma; LOX IMVI melanoma; SK-MEL-28 melanoma.
What all share (assay): NCI-60 one-dose screen, 48 h (100 = growth as untreated, 0 = no growth, -100 = all killed)
Common to all, as to details: 10 µM unless noted

The panel holds about 83,000 compounds, 20% with a hit somewhere; the sample as a whole holds those more often.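 Plates (96-well) were seeded with cells, treated with compound at one concentration, and incubated for 48 hours before percent growth was determined.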 Unmarked numbers belong to inactive results. Active and inactive are the calls of the source. The calls were made as follows: active = growth percent below 10; inactive = the rest.

On to `COc1ccc(Nc2nn3c(-c4ccccc4)cc(-c4ccccc4)nc3c2C(N)=O)c(OC)c1`, for which the growth was 70.5% with HCT-15 colon; 41.9% in the assay on HT29 colon; 58.2% in the assay with SNB-19 CNS; 18.6% in the assay with U251 CNS; 44.6% in the assay on PC-3 prostate; 55.9% in the assay with SK-MEL-5 melanoma. Moreover, the figures for the growth in the assay on UACC-62 melanoma, in the assay with LOX IMVI melanoma and with SK-MEL-28 melanoma were 40.7%, 54.6% and 71%, respectively.

As to `O=C(Nc1ccncc1)C(=O)c1cn(S(=O)(=O)c2ccccc2F)c2ccccc12`, the growth in the assay on HCT-15 colon was 31.7%; in the assay on HT29 colon, 7.48% (active); in the assay on SNB-19 CNS, 60.6%; in the assay with U251 CNS it was 30.7%; in the assay on PC-3 prostate, 40.1%; in the assay with SK-MEL-5 melanoma, 13.5%. For the same compound, the figures for the growth in the assay with UACC-62 melanoma, in the assay on LOX IMVI melanoma and in the assay on SK-MEL-28 melanoma were 32.3%, 37% and 61.5%, respectively.

Turning to `Cn1cc(-c2cnc3ccc(NC(=O)Nc4ccc(F)c(Br)c4)cc3n2)cn1`, the growth is 19.3% in the assay on HCT-15 colon; 40% in the assay on HT29 colon; 57.7% with SNB-19 CNS; 44.9% in the assay with U251 CNS; 0.663% (active) in the assay on PC-3 prostate; -9.12% (active) with SK-MEL-5 melanoma. The growth is -41.2% (active) in the assay on UACC-62 melanoma, 4.06% (active) in the assay with LOX IMVI melanoma and 50.1% with SK-MEL-28 melanoma.

On to `CC12CCCC(CC(=O)c3[nH]c4ccccc4c31)C2` (stereo unspecified), for which the growth was 26.6% with HCT-15 colon; 13.2% in the assay on HT29 colon; 27.9% with SNB-19 CNS; 24.9% in the assay on U251 CNS; 22.5% with PC-3 prostate; 6.25% (active) in the assay with SK-MEL-5 melanoma. The growth in the assay with UACC-62 melanoma was 37.4%; in the assay with LOX IMVI melanoma, 36.2%; in the assay on SK-MEL-28 melanoma, 53%.

Take `CCCCCCCCC(C)OC(=O)c1nn(C(C)=O)c2ccccc12` (stereo unspecified): the growth in the assay with HCT-15 colon was 101%; in the assay on HT29 colon it was 103%; in the assay on SNB-19 CNS it was 107%; in the assay with U251 CNS, 94.7%; with PC-3 prostate, 95.7%; in the assay with SK-MEL-5 melanoma, 97.7%. For the same compound, the growth in the assay with UACC-62 melanoma is 92.3%; in the assay with LOX IMVI melanoma, 103%; in the assay on SK-MEL-28 melanoma, 116%.

With `COc1ccc(Nc2nn3c(C)cc(C)nc3c2C(=O)Nc2ccc(C)cc2)c(OC)c1`, the growth is 101% in the assay with HCT-15 colon; 101% in the assay on HT29 colon; 101% in the assay on SNB-19 CNS; 94.8% in the assay with U251 CNS; 98.8% with PC-3 prostate; 103% in the assay with SK-MEL-5 melanoma. Further, the growth is 93% in the assay with UACC-62 melanoma, 109% in the assay with LOX IMVI melanoma and 94.4% with SK-MEL-28 melanoma.

`COc1ccc(-c2nc(-c3nc4cc(C)c(C)cc4[nH]3)cc3c2[nH]c2ccccc23)cc1`: the growth is 3.41% (active) with HCT-15 colon; 1.21% (active) with HT29 colon; 82.7% with SNB-19 CNS; 10.5% in the assay on U251 CNS; 40.9% in the assay with PC-3 prostate; 45.7% in the assay with SK-MEL-5 melanoma. Also, the values for the growth in the assay on UACC-62 melanoma, with LOX IMVI melanoma and with SK-MEL-28 melanoma were -0.969% (active), -31.6% (active) and 39.5%, respectively.

On to `O=C(Nc1ccc(Cl)c(Cl)c1)NS(=O)(=O)c1cnccc1Oc1ccc(F)cc1`, for which the growth was 73.9% in the assay on HCT-15 colon; 75.1% in the assay with HT29 colon; 57% with SNB-19 CNS; 56.8% in the assay with U251 CNS; 22.2% in the assay with PC-3 prostate; 108% with SK-MEL-5 melanoma. The growth in the assay with UACC-62 melanoma was 59.2%; in the assay on LOX IMVI melanoma, 83.3%; in the assay on SK-MEL-28 melanoma, 94.5%.

On to `O=c1[nH]c(Nc2ccc(S(=O)(=O)O)cc2)nc2nc(Nc3ccc(NC(=S)Nc4ccccc4)cc3)nc(-c3ccc(O)cc3O)c12`, for which the growth in the assay on HCT-15 colon was 105%; in the assay on HT29 colon, 125%; in the assay on SNB-19 CNS, 91.1%; with U251 CNS, 101%; in the assay with PC-3 prostate, 108%; with SK-MEL-5 melanoma it was 114%. The growth in the assay on UACC-62 melanoma was 91.5%; in the assay with LOX IMVI melanoma it was 96.2%; in the assay on SK-MEL-28 melanoma, 112%.

On to `Nc1nnc(-c2ccc3ccccc3c2O)o1`, for which the growth with HCT-15 colon is 78.6%; with HT29 colon, 105%; in the assay on SNB-19 CNS it was 97.1%; in the assay with U251 CNS, 90.4%; in the assay on PC-3 prostate it was 82.8%; in the assay on SK-MEL-5 melanoma, 94.8%. The figures for the growth in the assay with UACC-62 melanoma, with LOX IMVI melanoma and in the assay on SK-MEL-28 melanoma were 97.5%, 85.3% and 97.8%, respectively.

Consider `O=C(NNC(=S)Nc1ccccc1)c1cc2ccc1CCc1ccc(cc1)CC2`, for which the growth in the assay with HCT-15 colon is 40.2%; with HT29 colon it was 76.1%; in the assay on SNB-19 CNS, 56.9%; with U251 CNS, 49.3%; with PC-3 prostate it was 57.8%; in the assay on SK-MEL-5 melanoma it was 43.8%. In addition, the growth with UACC-62 melanoma is 55.9%; in the assay with LOX IMVI melanoma, 59.4%; in the assay with SK-MEL-28 melanoma, 73.5%.

Regarding `N=c1ccc2nc3ccc(N)cc3sc-2c1`, the growth was 27.3% in the assay with HCT-15 colon; 41.3% with HT29 colon; 4.78% (active) in the assay on SNB-19 CNS; 6.47% (active) with U251 CNS; 7.2% (active) in the assay with PC-3 prostate; -80.3% (active) with SK-MEL-5 melanoma. The results for the growth in the assay on UACC-62 melanoma, in the assay with LOX IMVI melanoma and in the assay with SK-MEL-28 melanoma were 16.4%, 3.98% (active) and 57.1%, respectively.

With `COc1ccc(C2=Nn3c(nnc3-n3nc(C)cc3C)SC2)cc1`, the growth with HCT-15 colon was 17.1%; with HT29 colon, -17% (active); in the assay on SNB-19 CNS, 46%; with U251 CNS, 15.5%; in the assay on PC-3 prostate it was 9.91% (active); with SK-MEL-5 melanoma, 0.149% (active). In addition, the figures for the growth in the assay on UACC-62 melanoma, with LOX IMVI melanoma and with SK-MEL-28 melanoma were 39.5%, 26.9% and 54.8%, respectively.

Regarding `C=C1C(=O)O[C@@H]2[C@@H]3O[C@@](C)(CC/C=C(\C)CCC[C@@H]2C)[C@H](O)C[C@@H]13`, the growth in the assay on HCT-15 colon was 38.9%; in the assay on HT29 colon, 32.3%; in the assay on SNB-19 CNS, 84.3%; in the assay on U251 CNS it was 56.4%; with PC-3 prostate, 39.8%; in the assay with SK-MEL-5 melanoma it was 48.2%. Moreover, the growth in the assay with UACC-62 melanoma is 17.2%; with LOX IMVI melanoma it was 44%; with SK-MEL-28 melanoma it was 80.5%.
